# Shown are actives, neighbours in structure and some others; about 7.4% of the full set was active somewhere.
# p53 reactivation: restores transcriptional activity of mutant p53; H1299 p53-A138V BP100-luciferase reporter, luminescence, 24 h; Potency, µM (series often up to 92.2 µM), for inactives: at the highest dose activity change, positive = activation, usual class: activators; 320,000 tested, 0.063% active; AID 504706; also: % of control where 0% means no effect; nearly all actives have a fitted effect of over 45% in size
#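 H1299 (p53-null), stable ts p53-A138V + BP100-Luc; 1000 cells/well, Opti-MEM/10% FBS; cpd 4 pt, 1:5; 24 h, 37 deg C, 5% CO2; detection reagent 10 min RT; luminescence.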
# NPC1 promoter act: NPC1 promoter activation. Huh7 NPC1 promoter luciferase reporter, 24 h. Potency, µM (highest dose often 9.22 µM), without a hit: top-dose activation, actives largely listed as activators. 320,000 tested, 2.4% active. AID 485313; also: % of control where 0% means no effect; nearly all actives have a fitted effect of over 60% in size
#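 Stable NPC1-promoter luciferase Huh7 line; cpd (DMSO) 24 h, 37 °C, 5% CO2; Amplite luciferase reagent 10 min RT; luminescence readout. qHTS format.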
# SMN2 splice up: SMN2 splice variant enhancement; HEK293 SMN2-luciferase splicing reporter, luminescence, 30-36 h; Potency, µM (titrated, usually from 46.1 µM), inactives show at the top dose activity change, positive = activation, hits mostly activators; 210,000 tested, 2.8% active; also: % of control where 0% means no effect; nearly all actives have a fitted effect of over 55% in size
#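 HEK293 cells carry an SMN2 minigene-luciferase reporter in which exon 7 inclusion puts luciferase in frame. Cells were seeded at 2000 cells/well, attached for 10-12 hours, then exposed to compounds for 30-36 hours at 37C before ONE-Glo luminescence.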
# Rab9 prom act: activators of Rab9 promoter | Huh7 Rab9 promoter-luciferase reporter, luminescence, 24 h | 320,000 tested, 2.8% active | Potency, µM (highest dose often 9.22 µM), for inactives: at the top dose activation, negative = inhibition, most hits filed as activators | AID 485297; also: % of control where 0% means no effect; nearly all actives have a fitted effect of over 60% in size
#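 Luminescence read-out: Huh7 cells stably expressing Rab9-luciferase, treated 24 h with compound at 37 °C, then lysed with luciferase reagent for 10 min at ambient before reading.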
# ELG1 genotox: inducers of genotoxicity in HEK293T ELG1-luciferase cells | HEK293T ELG1-luciferase reporter, luminescence, 16 h | Potency, µM (top dose mostly 46 µM), without a hit: at the top dose activity change, positive = activation, most hits filed as activators | 330,000 tested, 1.3% active; also: % of control where 0% means no effect; nearly all actives have a fitted effect of over 60% in size
#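 Reporter readout depends on ELG1 protein level, which increases with genetic stress. After 16 hr compound exposure at 37 °C, luciferase activity was quantified using ONE-Glo.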
# FLuc counter: counter-screen for miR-21 project: firefly luciferase inhibitors or activators. P08659. purified FLuc, Km substrates, luminescence inhibition. Potency, µM (series often up to 57.5 µM), inactives show top-dose activity change, negative = inhibition, hits mostly inhibitors. 360,000 tested, 6.9% active;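 also: plate controls were vehicle for no effect and reference inhibitor for full effect; nearly all actives have a fitted effect of over 55% in size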
# Target sequence (P08659 whole entry, looked up): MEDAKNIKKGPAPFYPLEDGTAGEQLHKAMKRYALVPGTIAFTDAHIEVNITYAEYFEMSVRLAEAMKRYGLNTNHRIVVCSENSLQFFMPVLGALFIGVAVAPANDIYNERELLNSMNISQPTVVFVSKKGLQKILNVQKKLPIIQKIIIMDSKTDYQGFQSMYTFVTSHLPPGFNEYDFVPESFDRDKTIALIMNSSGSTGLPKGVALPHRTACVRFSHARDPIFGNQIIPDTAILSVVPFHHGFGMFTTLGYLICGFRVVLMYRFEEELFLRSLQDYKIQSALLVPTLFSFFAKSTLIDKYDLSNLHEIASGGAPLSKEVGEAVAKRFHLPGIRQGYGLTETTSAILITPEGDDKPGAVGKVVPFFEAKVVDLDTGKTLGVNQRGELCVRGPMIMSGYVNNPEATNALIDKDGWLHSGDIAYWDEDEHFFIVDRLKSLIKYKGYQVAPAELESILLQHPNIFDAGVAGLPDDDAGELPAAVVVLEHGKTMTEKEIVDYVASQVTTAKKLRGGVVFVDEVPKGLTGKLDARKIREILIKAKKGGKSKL
#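 Biochemical qHTS of compounds, final roughly 60 µM downward over six points, against 10 nM purified firefly luciferase using Km concentrations of substrates (10 uM D-luciferin, 10 uM ATP) in Tris acetate pH 7.5 buffer; luminescence output.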
# Active calls of the source: *; ? = inconclusive; / = no result shown; [ ] = another dose, or the depositor's remark. Calls follow the shape of the dose curve; as a rule, active = well fitted curve in the direction sought with a large enough effect; inconclusive = small, poorly fitted or top-dose-only effect, or another doubt; inactive = no such curve, though single readings can be large; an effect the other way counts as inactive or inconclusive. Potency is read from the fitted curve at half-maximal effect.
SMILES,p53 reactivation,NPC1 promoter act,SMN2 splice up,Rab9 prom act,ELG1 genotox,FLuc counter
Nc1ccccc1N=Nc1c(S(=O)(=O)O)cc2cc(S(=O)(=O)O)cc(O)c2c1O,/,/,-1%[9.22 µM],/,/,/
CCc1cccc(C)c1NC(=O)C(NS(=O)(=O)c1ccc2c(c1)CCC(=O)N2)c1ccccc1 (centres undefined),/,/,0%,/,/,-2%
COc1cc(Cl)ccc1OCc1cc(C(=O)N2C[C@H]3CC[C@H]2C3)no1,?,3.5µM*,/,1.4µM*,8.2µM*,8.5µM*
Cc1nn(-c2ccc(Cl)nn2)c(=O)c2ccccc12,-5%,18%,?,?,?,17µM*
CCOc1ccc2nc(N(Cc3cccnc3)C(=O)c3ccc4c(c3)OCCO4)sc2c1,/,/,/,/,/,13µM*
CN(C)c1nc(NCc2ccccc2)nc(N/N=C/c2ccc3c(c2)OCO3)n1,-3%,-6%,-16%,0%,-2%,-12%
CNC1=C(Cl)C(=O)c2ccncc2C1=O,/,/,-104%,/,/,/
O=C(COC(=O)CCN=C1NS(=O)(=O)c2ccccc21)NNC(=O)c1ccc(Cl)cc1,-7%,2%,/,2%,0%,-1%
O=C(CSc1nnc(-c2cccs2)o1)OCc1ccccc1,6%,0%,7%,-1%,-3%,-3%
Cc1cccc(-n2ncc3c(NCCCn4ccnc4)ncnc32)c1,?,27%,7.1µM*,?,?,?
COc1ccc(OC)c(-c2csc(NC(=O)Cc3ccccc3)n2)c1,21%,-1%,/,3%,-20%,11µM*
CCOc1nc(C)ccc1-c1noc(-c2ccccc2OC)n1,5%,9%,-8%,7%,2%,24µM*
O=C(Nc1ccc(Br)cc1F)c1ccncc1,9%,20%,-6%,2%,12%,-12%
C#CCn1c(=NC(=O)c2cccs2)sc2cccc(OC)c21,?,1%,-14%,30%,?,?
Cc1ccc2c(c1)CC(C)N2S(=O)(=O)c1nnc(NC(=O)c2ccccc2F)s1 (centres undefined),/,/,/,/,/,-3%
CN(c1ccc(C(=O)NCCc2ccccc2)cc1)S(C)(=O)=O,20%,1.4µM*,14µM*,0.63µM*,1.6µM*,5.4µM*
O=C1/C(=C/c2ccco2)SC(=S)N1CC1CCCO1 (centres undefined),?,-2%,/,21%,7%,17µM*
O=C1/C(=C/c2ccc(F)cc2)CCC1C1CCCC1 (centres undefined),?,?,10%,26%,?,0.67µM*
COc1ccc(-n2c(C)cc(C(=O)Cn3nc(C(=O)O)c4ccccc4c3=O)c2C)cc1,1%,-1%,-28%,1%,-2%,24µM*
CCNC(=S)NNC(=O)c1cc(C)nc2ccccc12,6%,-3%,16%,-8%,-1%,-14%
CCSc1nnc(-c2ccc(Cl)cc2Cl)o1,?,2.5µM*,?,?,4.1µM*,9.5µM*
Clc1ccc(/C=N/NC2=Nc3cccc4cccc2c34)cc1,?,0.63µM*,11µM*,0.63µM*,?,1.7µM*
Cc1ccc(NC(=O)c2ccccc2Br)cc1S(=O)(=O)N(C)C,-4%,3%,18%,13%,0%,?
CC1=NN(C(N)=S)C(=O)C1N=Nc1ccc(C)c(Br)c1 (centres undefined),?,1.8µM*,/,1.3µM*,5.2µM*,1.7µM*
CS(=O)(=O)Cc1ccc(C(=O)NC2CCCc3ccccc32)cc1 (centres undefined),0%,-3%,/,-3%,3%,-1%
SMILES,p53 reactivation,NPC1 promoter act,SMN2 splice up,Rab9 prom act,ELG1 genotox,FLuc counter
C(=N\Nc1nc(Nc2ccccc2)nc(N2CCCCC2)n1)/c1ccco1,4%,5%,/,26%,-11%,6µM*
C[C@@H]1CCC[C@H](C)N1,/,/,-10%[20.6 µM],/,/,/
Cn1c(=O)[nH]c2cc(-c3noc(-c4ccc(Br)cc4)n3)ccc21,/,/,/,/,/,-5%
CC(=O)Nc1ccc(NC(=O)c2ccc3c(c2)CCN3S(=O)(=O)c2ccc(Cl)cc2)cc1,/,/,4%,/,/,-5%
Cc1ccc(/C=N/Nc2cc(C)nc(NCc3ccccc3)n2)cc1,0%,-2%,/,-6%,-5%,11µM*
Cc1ccsc1C=C1C(=O)c2ccccc2C1=O,8%,?,9%,?,2%,1.3µM*
O=C(/C=C/c1ccco1)N1CCc2ccccc21,0%,1.8µM*,10µM*,0.79µM*,1µM*,2.1µM*
O=C(COc1ccc2ccc(=O)oc2c1)Nc1ccc(CCO)cc1,-9%,0%,/,-9%,0%,?
O=C(N/N=C/C(Cl)=C/c1ccccc1)c1ccccn1,-11%,4µM*,13µM*,1.8µM*,?,4.8µM*
CC(C)NC(=S)N/N=C1\CCCc2ccccc21,0%,-1%,6%,-3%,0%,-1%
CCC1CCCCN1CCCNC(=O)c1sc2nc(C)cc(C)c2c1-n1cccc1 (centres undefined),/,/,/,/,/,0%
CCN(CC)C(=O)CSc1nc2ccc(NC(=O)CSc3nccn3C)cc2s1,23%,9%,-41%,1%,-5%,19µM*
c1cncc(-c2nc3cc4ccccc4cc3[nH]2)c1,16%,?,4µM*,1.6µM*,?,0.6µM*
O=C1/C(=C/c2ccccc2[N+](=O)[O-])COc2ccccc21,-11%,-23%,-86%,-15%,-21%,17µM*
CCN(CC)C(=N)/C(C#N)=N/Nc1ccccc1,10%,?,/,?,?,?
CC1CCCCC1NC(=O)COc1ccccc1C#N (centres undefined),?,3%,/,23%,5%,/
Cc1ccc(NC(=O)c2cc3nc(C)cc(C)n3n2)cc1,16%,0.63µM*,11µM*,0.89µM*,1.5µM*,4.8µM*
O=C1[C@@H](Oc2ccccc2)[C@@H](c2ccncc2)N1c1ccncc1,13%,/,/,/,?,/
COc1ccc2c(Cl)c(C(=O)N/N=C3\CCCC(=O)C3)sc2c1,1%,15%,?,?,2%,17µM*
Nc1nc(-c2ccc3c(c2)CCCC3)c(CC(=O)O)s1,1%,-1%,/,4%,-1%,24µM*
O=C(Nc1nccs1)c1ccc(Br)cc1,/,2.5µM*,/,2.2µM*,?,9.5µM*
Clc1ccc(/C=N/Nc2ncnc3nc[nH]c23)cc1,8%,?,/,?,16µM*,17µM*
O=C(C[n+]1cc(-c2ccccc2)n2c1CCC2)N1c2ccccc2Sc2ccccc21,6%,-2%,-18%,-1%,-6%,2%
O=C(O)c1cccc(NC(=S)NC(=O)c2ccncc2)c1,2%,-1%,8%,2%,4%,?
CC(=O)N/C(=C\c1ccccc1)C(=O)OCC(=O)N(C)C1CCS(=O)(=O)C1 (centres undefined),-5%,/,/,/,1%,/
CCc1cccc(NC(=O)c2cnn(-c3ccccc3)c2C)c1,?,0.89µM*,/,2.2µM*,1.8µM*,2.1µM*
CN(C/C=C\c1ccccc1)Cc1cccc2ccccc12,/,/,2%[20.6 µM],/,/,/
